Assay results from PubChem BioAssay AID720597 (Broad Institute, 2013).
Measured potencies and affinities stand elsewhere. The source made the active and inactive calls.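 Rule for the calls: active = fitted half-maximal dose no more than twice the top valid tested dose, for compounds that lower signal; inconclusive = fit invalid, or curve flat with activity between -70 and -30; inactive = potency past limit, curve flat within ±30, or signal increasing.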

molecular target: NAD-dependent protein deacylase sirtuin-5, mitochondrial (Homo sapiens) (UniProt Q9NXA8); test: blockers of sirtuin-5 peptide desuccinylation – biochemical, fluorescence imaging, cherry-pick, set 6, dose response (AID 720597); conditions: Purified SirT5, succinyl-peptide-AMC/trypsin fluorescence; series mostly up to 15 µM; activity change, negative = inhibition: at the top concentration;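 note: lower AMC signal can also come from blocking the trypsin step; 0% = median of neutral control wells and -100% = median of positive control wells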
Sequence (Q9NXA8 whole entry, looked up): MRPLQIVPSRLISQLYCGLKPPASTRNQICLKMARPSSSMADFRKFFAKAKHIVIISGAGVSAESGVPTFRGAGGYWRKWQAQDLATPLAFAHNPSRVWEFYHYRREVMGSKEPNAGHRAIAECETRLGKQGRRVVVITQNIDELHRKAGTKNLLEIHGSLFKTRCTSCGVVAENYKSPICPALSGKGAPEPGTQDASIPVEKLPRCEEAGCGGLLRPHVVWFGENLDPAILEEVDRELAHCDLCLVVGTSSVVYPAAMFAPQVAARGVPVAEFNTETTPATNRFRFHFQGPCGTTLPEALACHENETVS

Activity change, negative = inhibition, inactive:
CC(=O)N(Cc1cccc(F)c1)C[C@H]1[C@@H](c2ccccc2)[C@@H](CO)N1C(C)=O -14.4%, C[C@@H]1CN([C@H](C)CO)C(=O)Cc2cc(NC(=O)Nc3ccc(F)cc3)ccc2O[C@H]1CN(C)C -18.6%, CCNC(=O)C[C@H]1CC[C@H]2[C@@H](COC[C@@H](O)CN2C(=O)Nc2ccc(C(F)(F)F)cc2)O1 -19.6%, COc1cccc(NC(=O)N2CC(=O)N3[C@H](CO)[C@@H](c4ccc(C#CCC5CCCC5)cc4)[C@@H]3C2)c1 -15%, C[C@H]1CN([C@@H](C)CO)C(=O)Cc2cc(NC(=O)CCCCCC(=O)Nc3ccccc3N)ccc2O[C@H]1CN(C)Cc1ccc(Oc2ccccc2)cc1 -12%, C[C@@H]1CN([C@H](C)CO)S(=O)(=O)c2ccc(C#C[C@@H](C)O)cc2O[C@@H]1CN(C)Cc1ccc(-c2ccccc2)cc1 11.5%, CC(=O)N(C)C[C@H]1Oc2ncc(-c3cccc(F)c3)cc2C(=O)N([C@@H](C)CO)C[C@H]1C 9.47%, COc1ccc(S(=O)(=O)N(C)C[C@H]2OCCCC[C@@H](C)Oc3ccc(NS(=O)(=O)c4ccc(F)cc4)cc3C(=O)N([C@@H](C)CO)C[C@@H]2C)cc1 -7.85%, COc1cccc(NC(=O)N(C)C[C@H]2Oc3ncc(C4=CCCCC4)cc3C(=O)N([C@H](C)CO)C[C@@H]2C)c1 14.6%, COc1ccc(S(=O)(=O)Nc2ccc3c(c2)C(=O)N([C@H](C)CO)C[C@H](C)[C@H](CN(C)Cc2ccc(C(F)(F)F)cc2)OCCCC[C@@H](C)O3)cc1 6.62% [at 16 µM], C[C@@H]1CN([C@@H](C)CO)S(=O)(=O)c2ccc(/C=C/c3ccccc3)cc2O[C@@H]1CN(C)C(=O)NC1CCCC1 -1.6%, Cc1ccc(S(=O)(=O)Nc2ccc3c(c2)CC(=O)N([C@@H](C)CO)C[C@@H](C)[C@H](CN(C)Cc2ccc(Oc4ccccc4)cc2)O3)cc1 -17%, C[C@@H]1CN([C@H](C)CO)S(=O)(=O)c2ccc(C#Cc3ccc(F)cc3)cc2O[C@@H]1CN(C)C(=O)NC1CCCCC1 -17%, C[C@@H]1CN([C@@H](C)CO)S(=O)(=O)c2ccc(-c3cccc(F)c3)cc2O[C@@H]1CN(C)S(=O)(=O)c1ccc(F)cc1 -17.7%, C[C@H]1CN([C@@H](C)CO)C(=O)CCCn2cc(nn2)CO[C@H]1CN(C)Cc1ccccc1 9.33% [at 16 µM], C[C@H](CO)N1C[C@H](C)[C@@H](CN(C)Cc2ccccc2)Oc2ccc(N(C)C)cc2C1=O 29.6%, COc1ccccc1NC(=O)N[C@@H]1CC[C@H](CCNS(=O)(=O)c2ccc(Cl)cc2)O[C@@H]1CO -15.1%, COc1ccc(NC(=O)N(C)C[C@H]2OCCCC[C@@H](C)Oc3ccc(NC(=O)Cc4ccccc4)cc3C(=O)N([C@H](C)CO)C[C@@H]2C)cc1 0.973%, C[C@@H]1CCCCO[C@H](CN(C)C(=O)Nc2ccc(F)cc2)[C@@H](C)CN([C@H](C)CO)C(=O)c2cc(NC(=O)Nc3ccc(F)cc3)ccc2O1 21%, O=C(NCC[C@H]1CC[C@H](NS(=O)(=O)c2cccc(F)c2)[C@H](CO)O1)C1CCOCC1 5.64%, CNC[C@H]1Oc2ccc(NC(=O)Nc3ccc(F)cc3)cc2CC(=O)N([C@@H](C)CO)C[C@H]1C 32.5%, Cc1cc(C(=O)Nc2cccc3c2O[C@@H](CN(C)Cc2ccc(Oc4ccccc4)cc2)[C@H](C)CN([C@H](C)CO)C3=O)n(C)n1 6.07%, C[C@@H]1CN([C@H](C)CO)C(=O)Cc2cc(NS(=O)(=O)c3ccc(Cl)cc3)ccc2O[C@H]1CN(C)Cc1ccc(Oc2ccccc2)cc1 2.87%, Cc1ccc(S(=O)(=O)N(C)C[C@H]2OCCCC[C@H](C)Oc3ccc(NS(=O)(=O)c4ccc(Cl)cc4)cc3C(=O)N([C@H](C)CO)C[C@H]2C)cc1 -1.84%, Cc1cccc(S(=O)(=O)N2CCCCN3[C@@H](CO)[C@H](c4ccc(-c5ccccc5)cc4)[C@@H]3C2)c1 -6.16%, C[C@@H]1CCCCO[C@@H](CN(C)C(=O)C2CCCCC2)[C@H](C)CN([C@@H](C)CO)C(=O)c2cc(NC(=O)Nc3ccc(F)cc3)ccc2O1 -14.3%, C[C@@H]1CN([C@@H](C)CO)C(=O)c2cc(NS(=O)(=O)c3ccc(F)cc3)ccc2O[C@@H](C)CCCCO[C@@H]1CN(C)S(=O)(=O)c1ccc(Cl)cc1 -1.29%, O=C(C[C@@H]1C[C@H]2c3cc(NC(=O)Nc4ccc(C(F)(F)F)cc4)ccc3O[C@H]2[C@H](CO)O1)NCc1ccc2c(c1)OCO2 -16.5%, C[C@H]1CN([C@@H](C)CO)C(=O)Cc2cc(NC(=O)Nc3ccc(C(F)(F)F)cc3)ccc2O[C@H]1CN(C)Cc1ccc(C(=O)Nc2ccccc2N)cc1 4.98%, C[C@@H]1CCCCO[C@@H](CN(C)S(=O)(=O)c2ccc(F)cc2)[C@H](C)CN([C@@H](C)CO)C(=O)c2cc(NC(=O)Nc3ccc4c(c3)OCO4)ccc2O1 -4.57%, COc1ccc(S(=O)(=O)Nc2ccc3c(c2)CC(=O)N([C@@H](C)CO)C[C@H](C)[C@H](CN(C)Cc2ccc(C(F)(F)F)cc2)O3)cc1 -13.8% [at 7.5 µM], C[C@@H]1CN([C@@H](C)CO)S(=O)(=O)c2ccc(C#C[C@@H](C)O)cc2O[C@@H]1CN(C)Cc1ccc(-c2ccccc2)cc1 24.3%, C[C@@H]1CN([C@@H](C)CO)C(=O)c2cc(NS(C)(=O)=O)ccc2O[C@@H](C)CCCCO[C@@H]1CN(C)C -18.9%, C[C@H]1CN([C@@H](C)CO)C(=O)c2c(c3ccccc3n2C)-c2ccccc2CO[C@@H]1CN(C)Cc1ccc2c(c1)OCO2 -10.7%, C[C@@H]1CN([C@@H](C)CO)S(=O)(=O)c2ccc(C#CC3CC3)cc2O[C@@H]1CN(C)Cc1ccccc1F 7.53%, C[C@@H]1CN([C@@H](C)CO)C(=O)c2cc(-c3cccc(F)c3)cnc2O[C@H]1CN(C)C(=O)Nc1cc(F)ccc1F -1.1%, C[C@H](CO)N1C[C@H](C)[C@@H](CN(C)C(=O)Cc2ccccc2)OCc2ccccc2-c2c(n(C)c3ccccc23)C1=O -11.1%, C[C@H]1CCCCO[C@H](CN(C)Cc2ccc(C(F)(F)F)cc2)[C@@H](C)CN([C@@H](C)CO)C(=O)c2cc(NS(=O)(=O)c3ccccc3)ccc2O1 0.872%, CN(C)c1ccc2c(c1)[C@H]1C[C@H](CC(=O)NCc3ccc(Oc4ccccc4)cc3)O[C@H](CO)[C@H]1O2 14.7%, C[C@H](CO)N1C[C@H](C)[C@@H](CN(C)S(=O)(=O)c2ccc(F)cc2)Oc2cc(C#Cc3ccc(F)cc3)ccc2S1(=O)=O -21%
